Experimental data taken from PubChem BioAssay (Tox21).
Unmarked numbers belong to inactive results. Inconclusive results are not listed. Where a call stands in place of a potency, no number is given. Calls of active or inactive are those of the source. Unless noted, the call rests on the fitted dose curve.

Experiments:
[1] = qHTS assay to identify small molecule agonists of the sonic hedgehog signaling (Shh) pathway (AID 1259368);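 further: NIH/3T3-derived 3T3Gli1-Luc cells carrying a stable Gli1-driven firefly luciferase reporter; series mostly up to about 92 µM; nearly all actives have a fitted effect of over 15% in size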
Outline: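 3T3Gli1-Luc (NIH/3T3 clone, stable Gli1-Luc); 4 hr pre-incubation, then cpd in DMSO 24 hr, 37 C/5% CO2; luciferase reagent 30 min RT; luminescence.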

[2] = qHTS assay to identify small molecule antagonists of the sonic hedgehog signaling (Shh) pathway (AID 1259369); further: nearly all actives have a fitted effect of over 45% in size; further: potency means the concentration at half of the fitted maximal effect
Outline: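 3T3Gli1-Luc, conditioned-medium-stimulated, 24hr cpd, 37C/5% CO2; Gli1-driven firefly Luc luminescence after 30min RT with luciferase reagent. Cells plated 4hr before cpd.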

[3] = biological target: Estrogen receptor beta (Homo sapiens) (UniProt Q92731); assay: qHTS assay to identify small molecule agonists of the estrogen receptor beta (ER-beta) signaling pathway (AID 1259377; active means well fitted activation curve with a large enough effect in the signal ratio in the repeat runs, not every such curve was filed as active; the % refers to the signal ratio)
Estrogen receptor beta (Homo sapiens), sequence (Q92731 whole entry, looked up): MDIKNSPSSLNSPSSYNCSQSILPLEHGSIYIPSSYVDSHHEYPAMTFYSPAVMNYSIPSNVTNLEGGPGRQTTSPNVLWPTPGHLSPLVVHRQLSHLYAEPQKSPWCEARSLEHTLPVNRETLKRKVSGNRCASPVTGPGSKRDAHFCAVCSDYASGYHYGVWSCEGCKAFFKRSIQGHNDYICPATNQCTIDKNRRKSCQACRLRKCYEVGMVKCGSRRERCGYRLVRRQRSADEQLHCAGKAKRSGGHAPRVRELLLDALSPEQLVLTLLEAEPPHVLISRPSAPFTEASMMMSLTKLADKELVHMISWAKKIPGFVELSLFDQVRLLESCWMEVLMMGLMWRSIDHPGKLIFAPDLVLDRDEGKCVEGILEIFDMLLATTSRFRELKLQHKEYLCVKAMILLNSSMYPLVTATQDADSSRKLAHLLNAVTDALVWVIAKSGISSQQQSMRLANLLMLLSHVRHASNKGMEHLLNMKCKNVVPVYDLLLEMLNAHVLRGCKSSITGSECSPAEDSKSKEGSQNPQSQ
Outline: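 qHTS in ER-beta-UAS-bla HEK293T cells: 6 hr settling, then 16 hr compound at 37C, then LiveBLAzer substrate 2 h at RT before fluorescence reading.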

[4] = biological target: Estrogen receptor beta (Homo sapiens) (UniProt Q92731); assay: qHTS assay to identify small molecule antagonists of the estrogen receptor beta (ER-beta) signaling pathway (AID 1259378; active means well fitted inhibition curve with a large enough effect in the signal ratio in the repeat runs, not every such curve was filed as active; the % refers to the signal ratio)
Outline: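 ER-beta-UAS-bla HEK293T (GripTite) cells in 2% charcoal-stripped FBS medium were preincubated 6 hr at 37C, dosed with compound, then stimulated with 1 nM E2 (final) for 16 hr; beta-lactamase reporter read by B/G FRET fluorescence after 2 hr substrate loading.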

[5] = qHTS assay to identify small molecule agonists of the androgen receptor (AR) signaling pathway in the presence of an antagonist - cell viability counter screen (AID 1259379; active means well fitted curve in the direction sought with a large enough effect in the repeat runs; an effect the other way counts as inactive or inconclusive;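 further: MDA-kb2 human breast cancer cells carrying an MMTV luciferase reporter; series mostly up to about 92 µM; nearly all actives have a fitted effect of over 25% in size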)
Outline: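 Cells: MDA-kb2 (MMTV-luc, AR and GR elements), 3,000/well, 5 hr settle. Added: nilutamide 3.0uM final, then compounds (15 conc.). Incubation: 16 hr, 37C, no CO2. Read-out: CellTiter-Fluor, 1 hr, fluorescence.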

[6] = qHTS assay to identify small molecule agonists of the estrogen receptor beta (ER-beta) signaling pathway - cell viability counter screen (AID 1259380; active means well fitted curve in the direction sought with a large enough effect in the repeat runs; an effect the other way counts as inactive or inconclusive; further: nearly all actives have a fitted effect of over 30% in size)
Outline: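 HEK293T ER-beta-UAS-bla; 2% CS-FBS; 6 hr pre-plate, 16 hr cpd at 37C/5% CO2; LiveBLAzer read first, then CellTiter-Glo 30 min RT, luminescence.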

[7] = qHTS assay to identify small molecule antagonists of the estrogen receptor beta (ER-beta) signaling pathway - cell viability counter screen (AID 1259382; active means well fitted curve in the direction sought with a large enough effect in the repeat runs; an effect the other way counts as inactive or inconclusive; further: series mostly up to about 92 µM; nearly all actives have a fitted effect of over 55% in size)
Outline: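 Cells: ER-beta-UAS-bla HEK293T, 2,000/well, 2% CS-FBS, 6 hr settle. Cpd + E2 (1nM final), 16 hr, 37C/5% CO2. Bla FRET substrate 2 hr RT, then CellTiter-Glo 30 min RT, luminescence.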

[8] = biological target: Estrogen receptor (Homo sapiens) (UniProt P03372); assay: qHTS assay to identify small molecule agonists of the estrogen receptor alpha (ER-alpha) signaling pathway in the presence of an antagonist (AID 1259383); further: top concentration of the series differs between compounds; nearly all actives have a fitted effect of over 15% in size
Estrogen receptor (Homo sapiens), sequence (P03372 whole entry, looked up): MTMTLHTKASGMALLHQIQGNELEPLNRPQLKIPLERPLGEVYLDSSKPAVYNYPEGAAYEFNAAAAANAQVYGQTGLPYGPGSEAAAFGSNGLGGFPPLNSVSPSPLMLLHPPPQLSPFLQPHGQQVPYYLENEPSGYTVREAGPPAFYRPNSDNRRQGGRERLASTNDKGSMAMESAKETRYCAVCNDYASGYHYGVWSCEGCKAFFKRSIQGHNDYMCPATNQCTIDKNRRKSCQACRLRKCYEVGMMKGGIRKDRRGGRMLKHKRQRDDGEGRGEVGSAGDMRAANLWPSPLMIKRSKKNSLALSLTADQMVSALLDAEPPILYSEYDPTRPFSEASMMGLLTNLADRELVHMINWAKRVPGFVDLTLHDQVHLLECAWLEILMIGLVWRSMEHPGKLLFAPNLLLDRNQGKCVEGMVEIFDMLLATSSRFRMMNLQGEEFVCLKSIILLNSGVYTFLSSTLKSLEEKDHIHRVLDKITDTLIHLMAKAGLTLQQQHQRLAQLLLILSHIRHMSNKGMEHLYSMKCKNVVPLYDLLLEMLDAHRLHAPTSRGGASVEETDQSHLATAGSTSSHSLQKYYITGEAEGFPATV
Outline: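 VM7Luc4E2, endog. ER-alpha + 4×ERE-luc; charcoal-stripped FBS, phenol red-free, 5 d; 24hr plating; +10.0nM ICI-182,780 (final); cpds 15 conc, 22hr, 37C/5% CO2; ONE-Glo luminescence.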

[9] = qHTS assay to identify small molecule agonists or antagonists of the thyroid stimulating hormone receptor (TSHR) signaling pathway - wild type cell line counter screen (AID 1259384)
Outline: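 Wild-type HEK293 cells were plated 18 h at 37 C/5% CO2, pin-dosed with compound plus Ro20-1724 medium, held 30 min at room temperature, then given cAMP-d2 and anti-cAMP-cryptate; fluorescence was read after 1 h. Fifteen concentrations, triplicate.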

[10] = biological target: Thyrotropin receptor (Homo sapiens) (UniProt P16473); assay: qHTS assay to identify small molecule antagonists of the thyroid stimulating hormone receptor (TSHR) signaling pathway (AID 1259385); further: nearly all actives have a fitted effect of over 20% in size
Thyrotropin receptor (Homo sapiens), sequence (P16473 whole entry, looked up): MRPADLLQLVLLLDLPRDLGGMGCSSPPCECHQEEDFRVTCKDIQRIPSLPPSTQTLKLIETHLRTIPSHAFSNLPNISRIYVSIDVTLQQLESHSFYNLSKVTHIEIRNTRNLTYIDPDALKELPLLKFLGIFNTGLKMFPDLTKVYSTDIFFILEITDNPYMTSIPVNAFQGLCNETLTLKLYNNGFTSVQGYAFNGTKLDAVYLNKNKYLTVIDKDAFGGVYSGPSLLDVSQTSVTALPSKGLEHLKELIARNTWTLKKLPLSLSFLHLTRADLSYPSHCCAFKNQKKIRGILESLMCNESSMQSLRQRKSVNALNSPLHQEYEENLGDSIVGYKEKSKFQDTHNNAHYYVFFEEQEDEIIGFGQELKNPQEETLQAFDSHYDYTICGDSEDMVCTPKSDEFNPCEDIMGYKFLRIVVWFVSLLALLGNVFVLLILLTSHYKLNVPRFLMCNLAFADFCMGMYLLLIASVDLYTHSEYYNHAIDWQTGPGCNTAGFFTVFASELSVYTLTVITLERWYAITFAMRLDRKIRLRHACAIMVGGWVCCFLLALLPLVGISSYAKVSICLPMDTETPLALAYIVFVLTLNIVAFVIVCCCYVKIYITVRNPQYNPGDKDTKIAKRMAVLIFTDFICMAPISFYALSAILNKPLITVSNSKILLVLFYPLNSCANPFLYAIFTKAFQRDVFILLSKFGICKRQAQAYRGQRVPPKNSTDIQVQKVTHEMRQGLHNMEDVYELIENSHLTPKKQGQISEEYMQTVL
Outline: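 TSHR-HEK293 cells were plated and held 18 h at 37C/5% CO2, then given compound plus Ro20-1724 and stimulated with TSH at 1.5 ng/mL final. After 30 min at room temperature, cAMP was detected with cAMP-d2/anti-cAMP-cryptate (1 h) by fluorescence.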

[11] = qHTS assay to identify small molecule agonists of the estrogen receptor alpha (ER-alpha) signaling pathway in the presence of an antagonist - cell viability counter screen (AID 1259386; active means well fitted curve in the direction sought with a large enough effect in the repeat runs; an effect the other way counts as inactive or inconclusive;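 further: series mostly up to about 92 µM; cells exposed to compounds for 22 h at 37 °C before the viability read; nearly all actives have a fitted effect of over 30% in size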)
Outline: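 VM7Luc4E2, stripped-serum pre-culture 5 d; 24hr plating; +ICI-182,780 10.0nM final; cpds 15 conc, 22hr, 37C/5% CO2; CellTiter-Fluor added at 21hr, fluorescence 1hr later.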

[12] = biological target: Progesterone receptor (Homo sapiens) (UniProt P06401); assay: qHTS assay to identify small molecule agonists of the progesterone receptor (PR) signaling pathway (AID 1346784); further: nearly all actives have a fitted effect of over 30% in size; further: potency means the concentration at half of the fitted maximal effect
Progesterone receptor (Homo sapiens), sequence (P06401 whole entry, looked up): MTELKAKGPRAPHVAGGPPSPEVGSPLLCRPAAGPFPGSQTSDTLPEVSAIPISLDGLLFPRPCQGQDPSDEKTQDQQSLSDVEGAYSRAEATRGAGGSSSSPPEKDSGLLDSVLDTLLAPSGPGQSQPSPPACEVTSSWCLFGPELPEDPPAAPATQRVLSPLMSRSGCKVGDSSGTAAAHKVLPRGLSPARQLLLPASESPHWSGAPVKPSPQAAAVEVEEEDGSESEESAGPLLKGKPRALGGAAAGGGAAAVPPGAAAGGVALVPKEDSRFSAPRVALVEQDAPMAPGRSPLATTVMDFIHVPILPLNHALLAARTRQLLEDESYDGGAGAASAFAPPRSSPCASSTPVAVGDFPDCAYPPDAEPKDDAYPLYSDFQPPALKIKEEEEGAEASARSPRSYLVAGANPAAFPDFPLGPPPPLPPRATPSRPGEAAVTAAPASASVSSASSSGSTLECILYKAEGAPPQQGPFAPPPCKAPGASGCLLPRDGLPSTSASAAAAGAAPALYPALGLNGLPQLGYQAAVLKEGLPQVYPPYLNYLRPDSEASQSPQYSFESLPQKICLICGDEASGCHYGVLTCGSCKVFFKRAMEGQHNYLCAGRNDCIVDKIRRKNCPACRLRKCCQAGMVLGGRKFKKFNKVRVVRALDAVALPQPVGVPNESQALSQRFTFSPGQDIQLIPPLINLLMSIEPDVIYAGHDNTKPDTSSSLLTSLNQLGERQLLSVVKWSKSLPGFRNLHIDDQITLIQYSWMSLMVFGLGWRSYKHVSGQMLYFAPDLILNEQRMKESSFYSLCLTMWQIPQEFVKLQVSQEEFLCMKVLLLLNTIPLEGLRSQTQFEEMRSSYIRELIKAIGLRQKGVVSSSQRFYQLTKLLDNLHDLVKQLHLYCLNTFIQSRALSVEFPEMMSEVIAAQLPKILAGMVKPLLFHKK
Outline: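 Fluorescence from LiveBLAzer B/G FRET substrate cleavage (2 hr, RT) reported PR activation in PR-UAS-bla HEK 293T cells treated 16 hr at 37C/5% CO2 with compounds; medium contained 2% charcoal-stripped FBS.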

[13] = qHTS assay to identify small molecule antagonists of the progesterone receptor (PR) signaling pathway - cell viability counter screen (AID 1346798; active means well fitted curve in the direction sought with a large enough effect in the repeat runs; an effect the other way counts as inactive or inconclusive; further: nearly all actives have a fitted effect of over 50% in size; further: potency means the concentration at half of the fitted maximal effect)
Outline: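 CellTiter-Glo luminescence; PR-UAS-bla HEK293T, 3,000 cells/well; compound + R5020, 16 hr, 37C/5% CO2; 30 min RT before read.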

[14] = qHTS assay to identify small molecule agonists of the progesterone receptor (PR) signaling pathway - cell viability counter screen (AID 1346799); further: nearly all actives have a fitted effect of over 45% in size
Outline: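 In parallel with the beta-lactamase readout, cytotoxicity toward PR-UAS-bla HEK293T cells was measured by CellTiter-Glo luminescence following 16 hr compound incubation in 2% charcoal-stripped FBS medium.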

[15] = qHTS assay to identify small molecule antagonists of the TGF-beta/Smad signaling pathway - cell viability counter screen (AID 1346824; active means well fitted curve in the direction sought with a large enough effect in the repeat runs; an effect the other way counts as inactive or inconclusive; further: nearly all actives have a fitted effect of over 50% in size)
Outline: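 SBE-bla HEK 293T cells were plated overnight at 37 C, then given compounds in DMSO plus TGF-beta1 (added as 0.25 ng/mL solution) for 5 hr. After the bla read, CellTiter-Glo was added to the same wells and luminescence read after 30 min at room temperature.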

[16] = qHTS assay to identify small molecule agonists of the TGF-beta/Smad signaling pathway (AID 1346859; active means well fitted activation curve with a large enough effect in the signal ratio in the repeat runs, not every such curve was filed as active; the % refers to the signal ratio; further: series mostly up to about 77 µM)
Outline: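 After overnight seeding, SBE-bla HEK 293T cells are dosed with compounds in DMSO and kept 5 hr at 37 C, 5% CO2. LiveBLAzer-type FRET substrate is then applied for 2 hr at room temperature.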

[17] = biological target: Thyrotropin-releasing hormone receptor (Homo sapiens) (UniProt P34981); assay: qHTS assay to identify small molecule antagonists of the thyrotropin-releasing hormone receptor (TRHR) signaling pathway (AID 1346877; active means well fitted inhibition curve with a large enough effect in the repeat runs, not every such curve was filed as active; further: series mostly up to about 51 µM)
Thyrotropin-releasing hormone receptor (Homo sapiens), sequence (P34981 whole entry, looked up): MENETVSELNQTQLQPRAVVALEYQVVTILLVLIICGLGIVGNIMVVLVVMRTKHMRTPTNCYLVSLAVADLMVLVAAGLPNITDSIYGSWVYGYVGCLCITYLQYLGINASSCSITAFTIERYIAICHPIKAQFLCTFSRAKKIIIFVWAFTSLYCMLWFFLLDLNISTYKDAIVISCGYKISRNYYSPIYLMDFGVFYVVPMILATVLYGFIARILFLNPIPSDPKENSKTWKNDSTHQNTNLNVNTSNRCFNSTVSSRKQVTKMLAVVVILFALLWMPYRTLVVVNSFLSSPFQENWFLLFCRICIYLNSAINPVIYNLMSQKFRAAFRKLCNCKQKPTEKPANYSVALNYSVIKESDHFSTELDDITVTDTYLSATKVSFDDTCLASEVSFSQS
Outline: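 Intracellular calcium fluorescence, read kinetically every second over 3 min, reports TRH-evoked signalling in HEK293 cells carrying TRHR. Test compounds were added 5 min ahead of a 1 nM TRH challenge.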

[18] = biological target: Androgen receptor (Homo sapiens) (UniProt P10275); assay: qHTS assay to identify small molecule agonists of the androgen receptor (AR) signaling pathway in the presence of an antagonist (AID 1259381); further: nearly all actives have a fitted effect of over 15% in size
Androgen receptor (Homo sapiens), sequence (P10275 whole entry, looked up): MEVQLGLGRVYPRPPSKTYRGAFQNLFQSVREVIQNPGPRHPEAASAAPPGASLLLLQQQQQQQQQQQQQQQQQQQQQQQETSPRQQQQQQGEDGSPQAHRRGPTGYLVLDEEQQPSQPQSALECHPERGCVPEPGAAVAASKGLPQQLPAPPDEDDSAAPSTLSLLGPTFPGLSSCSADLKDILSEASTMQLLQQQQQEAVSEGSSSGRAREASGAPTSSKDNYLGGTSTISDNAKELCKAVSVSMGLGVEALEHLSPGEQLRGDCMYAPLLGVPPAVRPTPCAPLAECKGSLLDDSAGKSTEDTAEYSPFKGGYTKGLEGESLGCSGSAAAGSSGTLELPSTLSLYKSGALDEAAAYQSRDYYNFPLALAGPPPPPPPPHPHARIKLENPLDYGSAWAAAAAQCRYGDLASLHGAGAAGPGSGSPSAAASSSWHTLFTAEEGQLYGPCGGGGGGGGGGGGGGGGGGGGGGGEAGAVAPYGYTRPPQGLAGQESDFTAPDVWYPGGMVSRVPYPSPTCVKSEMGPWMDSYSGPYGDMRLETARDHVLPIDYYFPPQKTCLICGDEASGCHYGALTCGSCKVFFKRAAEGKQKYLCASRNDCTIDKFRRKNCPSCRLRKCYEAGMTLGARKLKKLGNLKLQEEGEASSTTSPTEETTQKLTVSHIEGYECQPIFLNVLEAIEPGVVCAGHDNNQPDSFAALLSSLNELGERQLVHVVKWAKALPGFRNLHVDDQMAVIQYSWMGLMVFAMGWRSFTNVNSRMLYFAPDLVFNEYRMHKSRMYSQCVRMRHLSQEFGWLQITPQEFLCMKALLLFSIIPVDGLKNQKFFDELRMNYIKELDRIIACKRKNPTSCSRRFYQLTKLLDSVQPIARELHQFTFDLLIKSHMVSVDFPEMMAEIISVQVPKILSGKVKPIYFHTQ
Outline: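 MDA-kb2 cells, 3,000/well, rested 5hr at 37C/0% CO2 → nilutamide 3.0uM final or buffer → compounds, 15 conc. → 16hr at 37C → ONE-Glo, 30min RT → luminescence.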

[19] = biological target: Progesterone receptor (Homo sapiens) (UniProt P06401); assay: qHTS assay to identify small molecule antagonists of the progesterone receptor (PR) signaling pathway (AID 1346795; active means well fitted inhibition curve with a large enough effect in the signal ratio in the repeat runs, not every such curve was filed as active; the % refers to the signal ratio)
Outline: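 Fluorescence intensity measured 2 hr after adding beta-lactamase FRET substrate to PR-UAS-bla HEK293T cells that had been co-treated 16 hr with compound and 1 nM R5020 (final concentration) in 2% charcoal-stripped FBS.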

[20] = qHTS assay to identify small molecule agonists of the TGF-beta/Smad signaling pathway - cell viability counter screen (AID 1346829; active means well fitted curve in the direction sought with a large enough effect in the repeat runs; an effect the other way counts as inactive or inconclusive; further: top concentration of the series differs between compounds; nearly all actives have a fitted effect of over 45% in size)
Outline: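 Compound-treated SBE-bla HEK 293T cells (5 hr, 37 C) were assessed for viability with CellTiter-Glo in parallel with the reporter read.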

SMILES	Potency [1]	Potency [2]	outcome [3]	Potency [4]	Potency [5]	Potency [6]	outcome [7]	Potency [8]	outcome [9]	Potency [10]	Potency [11]	Potency [12]	Potency [13]	Potency [14]	outcome [15]	outcome [16]	outcome [17]	Potency [18]	Potency [19]	outcome [20]
CCOc1ccc(OCC)c(Cl)c1	inactive	inactive	inactive	inactive	inactive	inactive	inactive	inactive	inactive	inactive	inactive	inactive	inactive	inactive	inactive	inactive	inactive	–	–	–
CCCS(=O)c1ccc2nc(NC(=O)OC)[nH]c2c1 (configuration not stated)	inactive	inactive	inactive	inactive	inactive	inactive	inactive	–	inactive	inactive	inactive	inactive	inactive	inactive	inactive	inactive	inactive	inactive	inactive	inactive
Nc1cccc(S(=O)(=O)O)c1	inactive	inactive	inactive	inactive	inactive	inactive	inactive	inactive	inactive	inactive	inactive	inactive	–	–	inactive	inactive	–	–	–	inactive
CC(Oc1c(Cl)cccc1Cl)C1=NCCN1 (configuration not stated)	inactive	13.3 µM (active)	inactive	inactive	inactive	inactive	inactive	–	inactive	inactive	inactive	inactive	29.8 µM (active)	–	inactive	inactive	inactive	inactive	–	inactive
CC1(O)CSC(C)(O)CS1 (configuration not stated)	inactive	inactive	inactive	inactive	inactive	inactive	inactive	inactive	–	–	inactive	inactive	inactive	–	inactive	inactive	–	inactive	inactive	–
CC(=O)OC(C)OC(C)=O	inactive	inactive	inactive	inactive	inactive	inactive	inactive	–	inactive	inactive	inactive	50 µM (active)	–	inactive	inactive	inactive	inactive	inactive	inactive	inactive
N#Cc1ccc(C(c2ccc(C#N)cc2)n2cncn2)cc1	inactive	inactive	inactive	inactive	inactive	inactive	inactive	inactive	inactive	inactive	inactive	–	inactive	–	inactive	inactive	–	inactive	inactive	inactive
CCCC(CCC)(C(=O)OCC)C(=O)OCC	inactive	inactive	inactive	inactive	inactive	inactive	inactive	inactive	inactive	inactive	inactive	inactive	inactive	inactive	–	inactive	inactive	inactive	inactive	inactive
